Records with an inconclusive call do not appear. Where a call stands in place of a potency, no number is given. Values without a mark were called inactive. Calls of active or inactive are those of the source. Unless noted, the call rests on the fitted dose curve; in most records, active means well fitted curve in the direction sought with a large enough effect in the repeat runs; inconclusive means weak or mixed curves; inactive means no such curve, though single readings can be large; an effect the other way counts as inactive or inconclusive.
How the values were obtained:
[1] = qHTS assay to identify small molecule agonists of the vitamin D receptor (VDR) signaling pathway - cell viability counter screen (AID 743224); further: series mostly up to about 63 µM; nearly all actives have a fitted effect of over 50% in size
Outline: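 Viability is measured in the same wells as the VDR-bla reporter assay: after 16 h compound treatment and 2 h substrate loading, CellTiter-Glo is added and luminescence read 30 min later.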

[2] = qHTS assay to identify small molecule antagonists of the vitamin D receptor (VDR) signaling pathway - cell viability counter screen (AID 743225); further: nearly all actives have a fitted effect of over 50% in size
Outline: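 Parallel cytotoxicity test: VDR-UAS-bla HEK 293T, 3 nM (final) 1-alpha,25-dihydroxyvitamin D3 with test compound, 16 h, 37C. Endpoint is CellTiter-Glo luminescence in the same wells.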

[3] = qHTS assay to identify small molecule agonists of the NFkB signaling pathway - cell viability counter screen (AID 1159515; calls by dose curve; further: series mostly up to about 61 µM; nearly all actives have a fitted effect of over 55% in size)
Outline: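 Multiplexed viability readout: after the 5 hr compound exposure and 1.5 hr FRET substrate step, CellTiter-Glo reagent went into the same NFkB-bla ME-180 wells; ATP luminescence was measured after 30 min at room temperature.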

[4] = qHTS assay to identify small molecule agonists of the endoplasmic reticulum stress response signaling pathway (AID 1159516; active means well fitted activation curve with a large enough effect in the signal ratio in the repeat runs, not every such curve was filed as active; the % refers to the signal ratio)
Outline: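 Tox21 10K library screened in quantitative HTS format on ESRE-bla HeLa cells, a beta-lactamase reporter under ER stress response element control; 5 hr treatment, FRET read.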

[5] = qHTS assay to identify small molecule agonists of the endoplasmic reticulum stress response signaling pathway - cell viability counter screen (AID 1159517; calls by dose curve; further: series mostly up to about 61 µM; nearly all actives have a fitted effect of over 50% in size)
Outline: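 Counter-screen wells were identical to the reporter wells. Cells were plated at 1,500 per well and dosed for 5 hr, then read for luminescence 30 min after CellTiter-Glo addition.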

[6] = qHTS assay to identify small molecule antagonists of the retinoid-related orphan receptor gamma (ROR-gamma) signaling pathway - cell viability counter screen (AID 1159520); further: nearly all actives have a fitted effect of over 50% in size; further: potency means the concentration at half of the fitted maximal effect
Outline: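 Tet-on ROR gamma CHO cells were given compounds for 2 hr, then doxycycline hyclate at 1 uM final, and incubated 16 hr at 37 C. Viability was measured as ATP content by CellTiter-Glo luminescence.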

[7] = qHTS assay to identify small molecule agonists of the AP-1 signaling pathway (AID 1159526; calls by dose curve)
[8] = qHTS assay to identify small molecule agonists of the RXR signaling pathway - cell viability counter screen (AID 1159529)
Outline: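 In this parallel viability measure, GeneBLAzer RXR-alpha HEK 293T cells (2% charcoal-stripped FBS) were given a 5 hr preincubation, treated with compounds 16 hr at 37 C, and read by CellTiter-Glo luminescence.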

[9] = qHTS assay to identify small molecule antagonists of the retinoid acid receptor (RAR) signaling pathway - cell viability counter screen (AID 1159551); further: nearly all actives have a fitted effect of over 35% in size
Outline: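 Cytotoxicity counter screen in C3RL4 cells: 6 h compound exposure with 1 uM retinol (final), viability from cellular ATP by luminescence.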

[10] = qHTS assay to identify small molecule antagonists of the retinoic acid receptor (RAR) signaling pathway (AID 1159552; further: nearly all actives have a fitted effect of over 50% in size; further: potency means the concentration at half of the fitted maximal effect)
Outline: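 C3RL4 RARE-luc cells, overnight plating; retinol 1 uM final added right after compound; 6 hr 37 C; luciferase read at 30 min RT.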

[11] = qHTS assay to identify small molecule agonists of the retinoic acid receptor (RAR) signaling pathway (AID 1159553); further: potency means the concentration at half of the fitted maximal effect
Outline: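 Agonist activity was scored in C3RL4 cells bearing a retinoic acid response element luciferase construct. Cells were treated with compounds for 6 hr at 37 C, and luciferase signal was measured as luminescence.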

[12] = qHTS assay to identify small molecule agonists of the AP-1 signaling pathway - cell viability counter screen (AID 1159525; calls by dose curve; further: nearly all actives have a fitted effect of over 55% in size)
Outline: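 AP-1-bla ME-180 cells in Opti-MEM with 0.5% dialyzed FBS, compound exposure 5 h at 37 C in 15-point titration. Viability read in the same wells as ATP content by CellTiter-Glo luminescence, normalised to tetra-n-octylammonium bromide and DMSO controls.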

[13] = target: Retinoic acid receptor RXR-alpha (Homo sapiens) (UniProt P19793); assay: qHTS assay to identify small molecule agonists of the RXR signaling pathway (AID 1159527; calls by dose curve; further: nearly all actives have a fitted effect of over 35% in size; further: potency means the concentration at half of the fitted maximal effect)
Retinoic acid receptor RXR-alpha (Homo sapiens), sequence (P19793 whole entry, looked up): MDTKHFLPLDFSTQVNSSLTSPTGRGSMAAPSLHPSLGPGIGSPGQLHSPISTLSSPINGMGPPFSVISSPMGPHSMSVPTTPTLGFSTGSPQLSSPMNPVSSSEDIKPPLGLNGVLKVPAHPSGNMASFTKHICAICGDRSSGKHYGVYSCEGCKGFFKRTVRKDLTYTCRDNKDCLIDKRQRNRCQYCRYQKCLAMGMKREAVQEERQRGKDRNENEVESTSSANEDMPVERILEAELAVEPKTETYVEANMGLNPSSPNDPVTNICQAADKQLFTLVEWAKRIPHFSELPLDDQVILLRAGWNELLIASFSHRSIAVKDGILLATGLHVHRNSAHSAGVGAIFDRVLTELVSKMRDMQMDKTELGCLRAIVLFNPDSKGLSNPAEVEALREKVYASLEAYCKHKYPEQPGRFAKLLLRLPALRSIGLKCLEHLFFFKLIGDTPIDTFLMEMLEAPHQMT
Outline: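 16 hr incubation of compound-treated RXR-alpha-UAS-bla HEK 293T cells (2% charcoal-stripped FBS, 37 C) preceded a 2 hr room-temperature LiveBLAzer FRET substrate step and blue/green fluorescence measurement.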

[14] = target: Nuclear receptor ROR-gamma (Homo sapiens) (UniProt P51449); assay: qHTS assay to identify small molecule antagonists of the retinoid-related orphan receptor gamma (ROR-gamma) signaling pathway (AID 1159521; further: nearly all actives have a fitted effect of over 50% in size; further: potency means the concentration at half of the fitted maximal effect)
Outline: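 Decreased RORE-driven luciferase luminescence indicates antagonism. Tet-on RORγ CHO cells received compound, then 1 uM final doxycycline 2 h later; signal read after 16 h incubation.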

SMILES	Potency [1]	Potency [2]	Potency [3]	Potency [4]	Potency [5]	Potency [6]	Potency [7]	Potency [8]	Potency [9]	Potency [10]	Potency [11]	Potency [12]	Potency [13]	Potency [14]
CN1[C@@H]2CC[C@H]1CC(O)C2 (some centres undefined)	inactive	inactive	inactive	inactive	inactive	inactive	inactive	inactive	inactive	inactive	inactive	–	–	–
O=c1[nH]c2cc(Cl)ccc2n1C1CCNCC1	–	–	inactive	inactive	inactive	inactive	inactive	inactive	inactive	inactive	inactive	inactive	–	–
CNC(=O)Oc1cc(C)cc(C(C)C)c1	inactive	inactive	inactive	inactive	inactive	inactive	inactive	inactive	inactive	–	–	inactive	11 µM (active)	–
CC#C[C@]1(O)CC[C@H]2[C@@H]3C[C@H](C)C4=CC(=O)CC[C@]4(C)[C@H]3CC[C@@]21C	inactive	inactive	inactive	inactive	inactive	–	–	inactive	inactive	13.3 µM (active)	–	inactive	–	26.6 µM (active)
CCN(CC)CCc1c[nH]c2ccccc12	–	inactive	inactive	inactive	inactive	–	–	inactive	inactive	inactive	–	inactive	inactive	inactive
CN1CCc2cc(Cl)c(O)cc2[C@H]2c3ccccc3CC[C@@H]21	inactive	inactive	inactive	inactive	inactive	inactive	inactive	–	inactive	–	–	inactive	–	–
CNC(C)(C)Cc1ccccc1	inactive	inactive	inactive	inactive	inactive	inactive	inactive	inactive	inactive	–	–	inactive	inactive	–
N#Cc1c[nH]cc1-c1cccc2c1OC(F)(F)O2	inactive	–	inactive	inactive	inactive	–	inactive	inactive	inactive	–	–	inactive	1.38 µM (active)	17.2 µM (active)
O.O.O.O.O.O.O=S(=O)([O-])[O-].[Ni+2]	inactive	inactive	inactive	inactive	inactive	inactive	inactive	inactive	inactive	–	–	inactive	inactive	–
Cc1ccn2nc(S(=O)(=O)Nc3c(F)cccc3F)nc2n1	inactive	inactive	inactive	inactive	inactive	inactive	inactive	inactive	inactive	inactive	–	–	inactive	–
Cc1c([N+](=O)[O-])cc2c(c1[N+](=O)[O-])C(C)(C)CC2(C)C	–	inactive	inactive	inactive	inactive	inactive	–	–	inactive	inactive	inactive	inactive	–	–
CCOC(=O)CCN(SN(C)C(=O)Oc1cccc2c1OC(C)(C)C2)C(C)C	–	inactive	inactive	inactive	inactive	–	–	inactive	inactive	61.1 µM (active)	–	inactive	–	30.6 µM (active)
CNC(=O)CSP(=O)(OC)OC	inactive	inactive	inactive	inactive	inactive	–	inactive	inactive	inactive	inactive	inactive	inactive	–	–
CN1C2CCC(C)(C)C1CC(OC(=O)C(O)(c1cccs1)c1cccs1)C2 (centres undefined)	inactive	inactive	inactive	inactive	–	inactive	inactive	inactive	inactive	inactive	–	inactive	inactive	inactive
C=CCOC(=O)c1ccccc1N	inactive	inactive	inactive	inactive	inactive	–	inactive	–	inactive	inactive	–	inactive	–	–
Oc1cc(Cl)cc(Cl)c1	inactive	inactive	inactive	inactive	–	inactive	inactive	inactive	inactive	inactive	inactive	inactive	inactive	inactive
COC(=O)c1ccccc1S(=O)(=O)NC(=O)Nc1nc(C)nc(OC)n1	–	inactive	inactive	inactive	inactive	–	inactive	inactive	inactive	inactive	inactive	inactive	inactive	–
COc1ccc2[nH]cc(CCN(C(C)C)C(C)C)c2c1	inactive	inactive	inactive	inactive	–	inactive	–	inactive	inactive	inactive	–	inactive	–	inactive
Oc1ccc([C@H]2CNCc3c2ccc(O)c3O)cc1O	–	inactive	inactive	inactive	inactive	–	inactive	inactive	inactive	inactive	23.7 µM (active)	inactive	inactive	–
CN/C(=N\[N+](=O)[O-])NCc1cnc(Cl)s1	inactive	inactive	inactive	inactive	–	inactive	inactive	inactive	inactive	inactive	inactive	inactive	inactive	inactive
Clc1ccc(C(Cl)(Cl)Cl)cc1Cl	inactive	inactive	inactive	inactive	–	53.3 µM (active)	inactive	inactive	inactive	–	–	inactive	inactive	inactive
C#CCC1=C(C)C(OC(=O)C2C(C=C(C)C)C2(C)C)CC1=O (centres undefined)	inactive	–	inactive	inactive	inactive	–	–	–	inactive	–	–	inactive	–	–
